A number with no mark means an inactive call. Results filed as inconclusive are left out. Active and inactive are the calls of the source. Unless noted, the call rests on the fitted dose curve; in most records, active means well fitted curve in the direction sought with a large enough effect; inconclusive means small, poorly fitted or top-dose-only effect, or another doubt; inactive means no such curve, though single readings can be large; an effect the other way counts as inactive or inconclusive.

Among the data in PubChem BioAssay (NCATS) are Potency and outcome values, retold here.

Assay [1] has as its target Cytochrome P450 3A4 (Homo sapiens) (UniProt P08684). The experiment in a line: qHTS Assay for Inhibitors and Substrates of Cytochrome P450 3A4 (AID 884). Further: nearly all actives have a fitted effect of over 50% in size. Further: potency means the concentration at half of the fitted maximal effect. The method, boiled down: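 20 nM human CYP3A4 with 25 uM Luciferin-PPXE (at KM) in 200 mM KPO4, preincubated 10 min with compound; NADPH regeneration started a 60 min RT reaction. Luciferin detected by luminescence, normalized to 57 uM ketoconazole as full inhibition.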

Assay [2] has the same target. The experiment in a line: qHTS Assay for Activators of Cytochrome P450 3A4 (AID 885). Further: nearly all actives have a fitted effect of over 65% in size. The method, boiled down:
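Signal was normalized against complete inhibition by 57 uM ketoconazole. The reaction used 20nM CYP3A4 with 25uM Luciferin-PPXE, 10-min compound preincubation and a 60-min NADPH-supported step at RT.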

The target in assay [3] is Luciferin 4-monooxygenase (Photinus pyralis) (UniProt P08659). The experiment in a line: Biochemical firefly luciferase enzyme assay for NPC (AID 624030).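 Further: purified P. pyralis luciferase at 10 nM with luciferin and ATP substrate; nearly all actives have a fitted effect of over 70% in size.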 The method, boiled down:
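Purified P. pyralis luciferase at 10 nM in 50 mM Tris Acetate (final), luminescence read within 5 minutes of enzyme addition to compounds. Activity normalised to PTC124 versus DMSO; concentration-response curves classed by r2, magnitude and activity.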

Assay [4] can be described thus: S16 Schwann cell viability assay (CellTiter-Glo assay) (AID 624031).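 Further: native untransfected S16 rat Schwann cells; cellular ATP luminescence as a viability measure; nearly all actives have a fitted effect of over 70% in size.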 The method, boiled down:
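Concentration-effect curves come from CellTiter-Glo luminescence of S16 rat Schwann cells after 24 h compound exposure. Each reading was normalized to DMSO wells (0%) and wells without cells, and curves were ranked by r2 and response magnitude.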
On the technique in general: In ATP-based viability assays light output follows the ATP content of the culture.

The nature of assay [5]: S16 Schwann cell PMP22 intronic element firefly luciferase assay (AID 624032). Further: nearly all actives have a fitted effect of over 30% in size. Further: potency means the concentration at half of the fitted maximal effect. The method, boiled down:
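Rat S16 Schwann cells stably carrying firefly luciferase driven by a PMP22 intronic element, in 10% FBS, treated 24 h at 37 C. ONE-Glo luminescence normalized to PTC124 control and DMSO (0%); curves classed by r2, magnitude and activity.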

In a further assay the test system is 7G8. The experiment in a line: qHTS profiling for inhibitors of Plasmodium falciparum proliferation (AID 504749). Further: nearly all actives have a fitted effect of over 60% in size. Further: potency means the concentration at half of the fitted maximal effect. The note with it: P. falciparum in erythrocytes, SYBR Green DNA, 72 h; series mostly up to 12.8 µM. The method, boiled down:
(§1)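 P. falciparum-infected erythrocytes (0.3% parasitemia, 2.5% hematocrit) incubated with compound 72 h at 37 C, 5% CO2. Parasite DNA detected by SYBR Green after lysis, overnight at room temperature; normalised to 0.29 uM artemisinin and DMSO.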

The subject of another assay is CP215. The description is as above. Conditions: P. falciparum in erythrocytes, SYBR Green DNA, 72 h; series mostly up to 12.8 µM. The gist of the method: as §1
Another assay deals with DFO2036. Described as above. The note with it: P. falciparum in erythrocytes, SYBR Green DNA, 72 h; series mostly up to 12.8 µM. The method, boiled down: as §1
A further assay has as its system DIV14. Described as above. The note with it: P. falciparum in erythrocytes, SYBR Green DNA, 72 h; series mostly up to 12.8 µM. The method, boiled down:
as §1

The next assay deals with GB4. The assay is described as above. The note with it: P. falciparum in erythrocytes, SYBR Green DNA, 72 h; series mostly up to 12.8 µM. The gist of the method: as §1
Another assay has as its system W2. Described as above. The note with it: P. falciparum in erythrocytes, SYBR Green DNA, 72 h; series mostly up to 12.8 µM. The gist of the method:
as §1

Assay [6] has as its target Glucocorticoid receptor (Homo sapiens) (UniProt P04150). The experiment in a line: GR-EFC Redistribution (AID 451; calls by dose curve; further: potency means the concentration at half of the fitted maximal effect). The note with it: CHO-K1 GR-EFC translocation, beta-gal luminescence, 2 h. The gist of the method: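 CHO-K1 cells expressing nuclear EA and GR-ED fragments of b-gal; compounds titrated up to 46 uM final, 2 h at 37 C. GR nuclear translocation read as complemented b-gal luminescence after 1 h RT detection.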

For assay [7], the target named is Mitogen-activated protein kinase 10 (Mus musculus) (UniProt Q61831). The experiment in a line: JNK3 AlphaScreen Assay (AID 530; active means well fitted curve in either direction with a large enough effect, not every such curve was filed as active;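 further: kinase came from lysate of stimulated human HepG2 cells; signal reports phosphorylation of biotinylated GST-cJun 1-79 at Ser73 with 10 µM ATP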). The gist of the method:
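Pre-activated (IL-1β/TNFα) JNK3 in HepG2 lysates phosphorylates biotin-GST-cJun(1-79), 10 uM ATP; anti-phospho-cJun(Ser73) AlphaScreen read at room temperature, pH 7.6 Tris buffer. Compounds pre-incubated 15 min as titrations.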

Sequence of Cytochrome P450 3A4 (Homo sapiens) (P08684 whole entry, looked up): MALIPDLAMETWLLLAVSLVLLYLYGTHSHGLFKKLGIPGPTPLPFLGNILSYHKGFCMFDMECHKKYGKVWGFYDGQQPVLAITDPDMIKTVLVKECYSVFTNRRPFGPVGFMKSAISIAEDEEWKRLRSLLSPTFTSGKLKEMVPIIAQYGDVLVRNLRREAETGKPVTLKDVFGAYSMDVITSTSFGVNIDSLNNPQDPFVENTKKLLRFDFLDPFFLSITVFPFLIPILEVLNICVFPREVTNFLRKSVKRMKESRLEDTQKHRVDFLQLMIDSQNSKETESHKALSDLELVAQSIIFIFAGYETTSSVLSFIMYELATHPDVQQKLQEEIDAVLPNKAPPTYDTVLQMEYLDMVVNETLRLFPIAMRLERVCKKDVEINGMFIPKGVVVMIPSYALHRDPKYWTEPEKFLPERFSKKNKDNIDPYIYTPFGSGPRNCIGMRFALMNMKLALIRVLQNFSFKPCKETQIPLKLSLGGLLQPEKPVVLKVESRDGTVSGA
Sequence of Luciferin 4-monooxygenase (Photinus pyralis) (P08659 whole entry, looked up): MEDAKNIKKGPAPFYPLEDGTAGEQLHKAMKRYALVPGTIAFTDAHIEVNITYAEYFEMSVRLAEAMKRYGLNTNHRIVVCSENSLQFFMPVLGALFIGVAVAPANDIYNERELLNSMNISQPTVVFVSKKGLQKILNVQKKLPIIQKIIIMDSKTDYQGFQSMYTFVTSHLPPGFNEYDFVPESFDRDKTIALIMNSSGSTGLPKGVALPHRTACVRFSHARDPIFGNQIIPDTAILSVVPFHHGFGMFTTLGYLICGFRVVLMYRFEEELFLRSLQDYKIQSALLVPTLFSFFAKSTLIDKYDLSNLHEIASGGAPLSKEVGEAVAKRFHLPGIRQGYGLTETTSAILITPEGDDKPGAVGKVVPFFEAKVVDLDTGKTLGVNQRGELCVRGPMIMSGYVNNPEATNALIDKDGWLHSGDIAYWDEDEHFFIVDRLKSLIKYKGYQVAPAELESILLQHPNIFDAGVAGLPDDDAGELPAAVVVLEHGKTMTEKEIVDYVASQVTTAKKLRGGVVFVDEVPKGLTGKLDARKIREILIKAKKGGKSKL
Sequence of Glucocorticoid receptor (Homo sapiens) (P04150 whole entry, looked up, the tested form may be a part): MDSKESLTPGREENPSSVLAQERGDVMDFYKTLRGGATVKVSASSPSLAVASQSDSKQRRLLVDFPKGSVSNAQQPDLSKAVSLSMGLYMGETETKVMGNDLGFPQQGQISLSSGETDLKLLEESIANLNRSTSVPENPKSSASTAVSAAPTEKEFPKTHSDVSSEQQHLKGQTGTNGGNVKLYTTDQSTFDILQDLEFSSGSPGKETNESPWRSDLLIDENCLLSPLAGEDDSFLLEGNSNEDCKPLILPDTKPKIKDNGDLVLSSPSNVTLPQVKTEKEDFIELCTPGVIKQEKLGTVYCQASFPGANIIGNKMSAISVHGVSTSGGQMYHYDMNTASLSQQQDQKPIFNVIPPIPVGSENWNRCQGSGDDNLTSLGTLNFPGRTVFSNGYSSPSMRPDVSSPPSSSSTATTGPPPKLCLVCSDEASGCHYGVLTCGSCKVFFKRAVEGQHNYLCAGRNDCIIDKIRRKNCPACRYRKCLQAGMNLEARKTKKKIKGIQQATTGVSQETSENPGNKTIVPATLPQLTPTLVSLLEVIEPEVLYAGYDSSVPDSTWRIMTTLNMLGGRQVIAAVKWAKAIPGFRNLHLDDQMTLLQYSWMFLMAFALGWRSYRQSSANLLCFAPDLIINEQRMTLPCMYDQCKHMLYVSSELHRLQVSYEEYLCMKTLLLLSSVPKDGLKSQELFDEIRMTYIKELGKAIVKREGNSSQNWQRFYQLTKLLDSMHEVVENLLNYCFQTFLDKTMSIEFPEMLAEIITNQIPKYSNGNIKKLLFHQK

As for `CCC(C)C(=O)OC1CCC=C2C=CC(C)C(CCC3CC(O)CC(=O)O3)[C@@H]21` (some centres not stated), the Potency in assay [1] is 20 µM (active). Besides, the Potency entry (in [2]; in assay [3]; in [5]; with 7G8; in the assay on CP215; in the assay with DFO2036) was “inactive” each time. Also, the Potency result with DIV14, in the assay on GB4 and in the assay with W2 was “inactive” throughout. Also, the compound was classed as inactive in [4].

For `CO[C@]12C(COC(N)=O)C3=C(C(=O)C(C)=C(N)C3=O)N1CC1NC12` (some centres not stated), in assay [3], the Potency entry is “inactive”. Also, the Potency in the assay on 7G8 was 0.708 µM (active); in the assay on DFO2036, 0.316 µM (active).

In the case of `CCCC(=O)O[C@]1(C(=O)CO)CCC2[C@@H]3CCC4=CC(=O)CC[C@]4(C)C3C(O)C[C@]21C` (some centres not stated), the Potency entry (in assay [1]; in assay [5]; with 7G8; with CP215; in the assay on DFO2036; with DIV14) was “inactive” each time. The Potency entry with GB4 and with W2 was “inactive” in each case. The compound was classed as inactive in [4].

Turning to `CC(C)C1CCC(C(=O)NC(Cc2ccccc2)C(=O)O)CC1` (configuration not stated), the Potency entry (in assay [1]; in assay [3]; in assay [5]; in the assay with 7G8; in the assay with CP215; in the assay with DIV14) was “inactive” each time. In addition, the Potency result in the assay with GB4 and in the assay on W2 was “inactive” throughout. In addition, the compound was called inactive in assay [4].

With `CC1=C(CCC(=O)O)c2cc3nc(cc4[nH]c(cc5[nH]c(cc1n2)c(C)c5C(C)O)c(C)c4C(C)O)C(C)=C3CCC(=O)O` (configuration not stated), the Potency result in [1] is “inactive”.

Turning to `CN1CC(=O)N=C1N`, the Potency entry (in assay [1]; in assay [5]; in the assay on 7G8; in the assay on CP215; with DFO2036; with DIV14) was “inactive” in each case. Further, the Potency result with GB4 and with W2 was “inactive” throughout.

Consider `C[C@]12C=CC(=O)C=C1CCC1C2C(O)C[C@]2(C)C1CC[C@]2(O)C(=O)CO` (some centres not stated), for which the Potency entry (in assay [3]; in assay [5]; with 7G8; with CP215; in the assay with DFO2036; with DIV14) was “inactive” throughout. In addition, the Potency result in the assay with GB4 and with W2 was “inactive” each time. Also, the result in assay [4] was inactive.

On to `CN(C)CCc1c[nH]c2ccc(CC3COC(=O)N3)cc12` (configuration not stated), for which the Potency entry (in assay [1]; in assay [5]; with CP215; in the assay with DFO2036; in the assay with DIV14; in the assay with GB4) was “inactive” each time. The Potency result in the assay on W2 is “inactive”. The compound was called inactive in assay [4].

As to `COC1C=CO[C@@]2(C)Oc3c(C)c(O)c4c(O)c(c(C=NN5CCN(C)CC5)c(O)c4c3C2=O)NC(=O)/C(C)=C\C=CC(C)C(O)[C@@H](C)C(O)C(C)[C@H](OC(C)=O)C1C` (some centres not stated), in [4], the outcome was inactive. The Potency in assay [5] was 20.3 µM (active); with 7G8, 0.112 µM (active); in the assay on CP215, 4.26 µM (active); in the assay with DFO2036 it was 3.55 µM (active); with DIV14, 0.301 µM (active); with GB4 it was 0.953 µM (active). Moreover, the Potency in the assay with W2 is 0.12 µM (active).

Turning to `COc1cccc(-c2nc(NCCc3c[nH]c4ccc(OC)cc34)c3ccccc3n2)c1`, the Potency in [6] was more than 46 µM; in assay [1] it was 2 µM (active). Moreover, the Potency result in assay [7] and in [2] was “inactive” throughout.

On to `CC[C@@]12CCCN3CCc4c(n(c5ccccc45)[C@](O)(C(=O)OC)C1)C32` (some centres not stated), for which the Potency result (in assay [3]; in [5]; in the assay with CP215; with DFO2036; in the assay with DIV14; in the assay on GB4) was “inactive” throughout. Moreover, the result in [4] was inactive.
